We go through 24 compounds from PubChem BioAssay AID624481 (The Scripps Research Institute Molecular Screening Center, 2012).

Molecules are shown by their SMILES. Unmarked numbers belong to inactive results. No stated cut-off is given here; in the data, active means inhibition above about 50%; inactive means the rest.

What is called inhibition is the drop in the measured response relative to a control, in per cent.

Prolyl endopeptidase-like (Mus musculus), sequence (Q8C167 whole entry, looked up): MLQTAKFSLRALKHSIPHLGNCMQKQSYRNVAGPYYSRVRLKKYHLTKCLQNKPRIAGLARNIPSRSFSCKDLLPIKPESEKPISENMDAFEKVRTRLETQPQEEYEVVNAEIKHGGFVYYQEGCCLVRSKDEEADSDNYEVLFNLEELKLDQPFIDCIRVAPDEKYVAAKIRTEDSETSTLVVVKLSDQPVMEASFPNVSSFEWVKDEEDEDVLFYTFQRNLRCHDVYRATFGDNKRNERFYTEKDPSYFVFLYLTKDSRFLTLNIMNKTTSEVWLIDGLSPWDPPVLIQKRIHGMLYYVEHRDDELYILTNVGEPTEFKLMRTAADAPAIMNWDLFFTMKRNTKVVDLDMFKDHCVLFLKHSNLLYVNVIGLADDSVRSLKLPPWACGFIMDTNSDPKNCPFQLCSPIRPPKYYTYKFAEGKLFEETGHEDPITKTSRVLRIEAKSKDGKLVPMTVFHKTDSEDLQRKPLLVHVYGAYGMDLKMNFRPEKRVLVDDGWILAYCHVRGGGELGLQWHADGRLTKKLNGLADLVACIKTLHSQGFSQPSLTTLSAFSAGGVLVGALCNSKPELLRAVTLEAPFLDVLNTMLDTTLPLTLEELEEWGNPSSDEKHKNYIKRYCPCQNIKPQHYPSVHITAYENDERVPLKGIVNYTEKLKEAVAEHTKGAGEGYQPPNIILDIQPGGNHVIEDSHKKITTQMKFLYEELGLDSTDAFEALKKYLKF

The experiment addresses Prolyl endopeptidase-like (Mus musculus) (UniProt Q8C167). As to the kind of experiment: mouse PREPL enzyme inhibition by screening hits – biochemical, gel-based competitive ABPP, fluorescence, HTS hits, PREPL inhibitor project (AID 624481). The following applies: purified mouse PREPL, at 20 µM, hits give high values.
As to `CC(C)[C@@H]1CN=C(N)N1C[C@@H]1CCCN1C[C@H](C)N1C[C@@H](Cc2ccccc2)N(CCc2ccc(Cl)c(Cl)c2)C1=N`, the inhibition was -62%.
For the compound `Cc1ccccc1OCc1nnc(SCC(=O)Nc2ccc(N3CCOCC3)c(Cl)c2)n1C`, the inhibition was -46%.
For the compound `O=C(C1=C[C@@H](c2ccc(Br)cc2)C[C@@H](OCc2ccc(CO)cc2)O1)N1CCOCC1`, the inhibition is -26%.
With `CCCCCNc1nc(N2CCCC2)c2c(c1C#N)CCN(C)C2`, the inhibition is -89%.
`CN(C)S(=O)(=O)c1cccc(-c2csc(=Nc3ccccc3)n2CCCN2CCOCC2)c1`: the inhibition was -41%.
The result for `CC(C)[C@H](CN1CCC[C@H]1CN1C(N)=NC[C@@H]1Cc1ccccc1)N1C[C@@H](Cc2ccccc2)N(CCc2ccc(Cl)c(Cl)c2)C1=N` reads -75%; that for `CCCCCCCCCCCCCCCC[n+]1cccc(C(=O)N(CC)CC)c1`, 10%.
Regarding `CC[C@@H](C)[C@@H]1CN([C@@H](C)CN2CCC[C@H]2CN2C(N)=NC[C@H]2C(C)C)C(=N)N1CCc1ccc(Cl)c(Cl)c1`, the inhibition was -48%.
The result for `COc1ccc(C)cc1Nc1n[n+](-c2ccccc2)c(-c2ccc(OC)c(OC)c2OC)s1` reads -41%.
The result for `O=C1NC(Cc2c[nH]c3ccccc23)C(=O)N1Cc1ccc(CN2C(=O)NC(Cc3c[nH]c4ccccc34)C2=O)cc1` (centres undefined) reads 28%; that for `CN(C)c1ccc(C(O)P(=O)(OCc2ccccc2)c2ccc(N(C)C)cc2)cc1` (centres undefined), -57%; that for `NC(=O)[C@H]1CC2(CC(c3cccc(NC(=O)COc4ccc(Cl)cc4)c3)=NO2)CN1C(=O)Cc1ccc([N+](=O)[O-])cc1` (some centres undefined), -114%.
Regarding `c1ccc(CCNc2nc(-c3ccccn3)nc3ccccc23)cc1`, the inhibition is -127%.
The result for `CCC[C@@H](CN1CCC[C@H]1CN1C(N)=NC[C@H]1C(C)C)N1C[C@@H]([C@H](C)CC)N(CCCC2CCCC2)C1=N` reads -68%.
Take `CC(C)(C)Nc1nc(-c2ccccn2)nc2ccccc12`: the inhibition is -31%.
Take `COc1ccc(C2CC(c3cccc(C)c3)n3nc(N)nc3N2)cc1` (centres undefined): the inhibition is -50%.
The result for `c1ccc2c(NCCc3c[nH]c4ccccc34)c3ccccc3nc2c1` reads -49%; that for `C(=NNc1nc2ccccc2[nH]1)c1c[nH]c2ccccc12`, 36%; that for `Cc1cccc(C2CC(c3ccc(Cl)cc3)Nc3nc(N)nn32)c1` (centres undefined), -60%.
As for `Nc1nn(-c2ccccc2)c(N)c1N=Nc1ccc2c(c1)OCO2`, the inhibition is 17%.
With `COCCn1c(-c2ccc(Br)cc2)csc1=Nc1cccnc1`, the inhibition was 43%.
Consider `CN(C)c1ccc(C(CNC(=O)c2ccc(-c3ccccc3)cc2)N2CCOCC2)cc1` (centres undefined), for which the inhibition is -7%.
With `COCCCNC(=O)/C(C#N)=C/c1c(N2CCN(c3ccc(OC)cc3)CC2)nc2c(C)cccn2c1=O`, the inhibition was -39%.
Consider `CC(=O)N1CCN(c2ccc(NCc3ccc(-c4ccc(Br)cc4)o3)cc2)CC1`, for which the inhibition was -23%.
